aSyn UTR act – Activators via SNCA 5'UTR binding, MLPCN. alpha-synuclein 5'UTR reporter, activators screen. activity score, % (tested at 7.5 µM), hits read low. 300,000 compounds, 7.1% hits. AID 1814; in the data active = activity score below about -60%
Large screens that a line does not name were inactive. A selection follows.

CCCCc1c(C)nn(-c2nnc3c4ccccc4n(C)c3n2)c1C	aSyn UTR act -95.6
COc1ccccc1Oc1ccc(N/C=C/C(=O)c2ccco2)cc1	aSyn UTR act -199
CCS(=O)(=O)N1Cc2ccccc2CC1C(=O)Nc1cccc(C)c1 (configuration not stated)	aSyn UTR act -102
Cc1ccc(NC(=S)Nc2ccccn2)c(C)c1	aSyn UTR act -147
Cc1cc(C(=O)CSc2ccc3c(c2)OCCO3)c(C)n1C1CC1	aSyn UTR act -126
O=C(Nc1ccc2c(c1)OCO2)c1c(F)cccc1F	aSyn UTR act -125
CCN(CC)c1ccc(NC(=O)c2cncc(Br)c2)cc1	aSyn UTR act -278.7
CCS(=O)(=O)N1CCC(c2nc(-c3ccc(C)cc3)no2)CC1	aSyn UTR act -78
Cc1cc(C)c2c(CN3CCC(C)CC3)cc(=O)oc2c1	aSyn UTR act -156.9
COc1cc(OC)cc(C(=O)Oc2c(CN3CCOCC3)cc(Cl)c3cccnc23)c1	none
O=C(Nc1ccccc1)C1=C[C@H](c2ccc(C(F)(F)F)cc2)C[C@H](OCCCCO)O1	aSyn UTR act -91
Cc1ccc(/C=N/NC(=O)NC2CCCCC2)o1	aSyn UTR act -66
c1ccc(CN2CCC(Nc3nc(-c4cccnc4)nc4ccccc34)CC2)cc1	aSyn UTR act -83
CC(=O)c1ccc(NC(=S)NCc2ccco2)cc1	aSyn UTR act -67
NNC(=O)c1cccc(COc2ccc3c(c2)CCC3)c1	none
Cc1ccc(SCC(=O)Nc2cccc(-c3nnc(-c4ccco4)o3)c2)cc1	aSyn UTR act -144
Cc1ccc(C(=O)CCC(=O)Nc2ncccc2O)cc1	aSyn UTR act -70
O=C(Nc1ccc2c(c1)OCCO2)c1cccc2nc3ccccc3nc12	none
O=S(=O)(c1ccc(Cl)c(Cl)c1)c1snnc1-c1ccccc1	none
O=C1c2ccccc2S(=O)(=O)c2cc(N3CCc4ccccc4C3)ccc21	aSyn UTR act -180
CN(C)c1ccc(-c2nc3cc(N)ccc3o2)cc1	none
Cc1ccc(-c2ccc(/C=N/O)o2)cc1[N+](=O)[O-]	aSyn UTR act -66
COc1ccc(-c2nc3ccc(C)cn3c2NCc2ccc3c(c2)OCO3)cc1	aSyn UTR act -119
Cc1cccc2sc(NNC(=O)c3ccc(S(=O)(=O)N4CCc5ccccc5C4)cc3)nc12	none
CC1CCCCN1C(=O)CSc1nnc(-c2ccccc2F)o1 (configuration not stated)	aSyn UTR act -84
O=[N+]([O-])c1cccnc1Sc1ccc(Br)cc1	none
O=C(Cc1ccccc1)n1nc(-c2ccco2)nc1SCc1ccccc1	aSyn UTR act -71
COc1cc(OC)c(NC(=O)c2ccccc2F)cc1Cl	aSyn UTR act -121.8
O=C(Nc1nnc(-c2ccncc2)s1)Nc1ccccc1F	aSyn UTR act -102
Oc1ccc(-c2csc(Nc3ccccn3)n2)cc1O	aSyn UTR act -139
O=C(O)c1cnn(-c2nc(-c3ccc(Br)cc3)cs2)c1C(F)(F)F	aSyn UTR act -96
Cc1ccc(NC(=O)c2ccccc2)cc1OC(=O)c1ccccc1	aSyn UTR act -109
COC(=O)C1CCN(C(=O)CCCOc2ccccc2)CC1	aSyn UTR act -83
O=[N+]([O-])c1ccc(/C=N/N2CCCCC2)cc1	aSyn UTR act -128
Cc1ccc(NCc2nc3ccccc3n2CCOc2ccccc2)cc1	aSyn UTR act -136
COCCNC(=O)c1nc2ccccc2s1	aSyn UTR act -82.6
CCN(CC)C(=O)Oc1ccc2c(=O)c(-c3ccccc3)coc2c1	aSyn UTR act -90
Fc1ccc(OCc2nc(-c3cccs3)no2)cc1	aSyn UTR act -123
COC(=O)C(C)N1C(=O)S/C(=C\c2ccc(-c3ccc(C(=O)O)cc3C)o2)C1=O (configuration not stated)	aSyn UTR act -137
Cc1[nH]c2ccccc2c1C(=O)NS(=O)(=O)Nc1ccc(Cl)cc1	aSyn UTR act -81.7
C/C(=N\N=c1/sc2ccccc2n1C)c1ccccn1	aSyn UTR act -122.3
CCCc1ccc(-c2cc(NC(=O)CSc3nnc(N)s3)n(-c3ccccc3)n2)cc1	aSyn UTR act -146
CCOc1ccc(C(=O)Oc2ccc(NC(C)=O)cc2)cc1	none
Cn1c(/C=C/c2ccc(Br)cc2)nc2ccccc2c1=O	aSyn UTR act -171
COC(=O)c1sccc1N/N=C/c1cccc(Oc2ccccc2)c1	aSyn UTR act -64
O=C(NC(=S)Nc1ccc2[nH]ncc2c1)c1ccccc1	aSyn UTR act -115.0
CCN(Cc1ccncc1)C(=O)c1cc(COc2ccc(OC)cc2Cl)on1	aSyn UTR act -111
N#Cc1c(NC(=O)CSc2ncn[nH]2)sc2c1CCCC2	none
Fc1ccccc1/C=N/Nc1nc(-c2ccccn2)nc2ccccc12	none
O=C(/C=C/c1ccccc1)NCCc1c[nH]c2ccccc12	aSyn UTR act -111
c1ccc2nc(-c3ccc4c(c3)OCO4)ccc2c1	aSyn UTR act -81
CCc1ccc(CN(C(=O)c2cc3ccccc3oc2=O)C2CCS(=O)(=O)C2)cc1 (configuration not stated)	aSyn UTR act -143.8
S=c1nc(-c2ccccc2)oc2c1CCCC2	aSyn UTR act -144.4
O=C(NCCc1ccc(F)cc1)c1coc(=O)c(Br)c1	aSyn UTR act -64
O=C(COc1ccc2ccccc2c1Br)Nc1ccncc1	aSyn UTR act -84
Cc1nnc(SCC(=O)NC(=O)Nc2ccc3c(c2)OCCO3)n1N	aSyn UTR act -114
COC(=O)Cn1c(C)nc2c(sc3nc(C)cc(C)c32)c1=O	aSyn UTR act -76.1
O=C(N/N=C/c1cccc([N+](=O)[O-])c1)c1cccs1	aSyn UTR act -84
CCn1c(COc2ccc(OC)cc2)nc2ccccc21	aSyn UTR act -94
COc1ccc(OC)c(NC(=O)c2[nH]c(C)c(C(C)=O)c2C)c1	aSyn UTR act -85.0
CN(C)C(=O)c1ccc(COc2ccccc2Br)o1	aSyn UTR act -165.5
COc1ccc(Cc2nnc(NC(=O)c3ccco3)s2)cc1	aSyn UTR act -62
Cc1csc(NC(=O)Nc2cccc(Cl)c2)n1	aSyn UTR act -203
CCN1CCN(Cc2ccc(NC(=O)c3ccc(C)c(NC(=O)N4CCNC4=O)c3)cc2C(F)(F)F)CC1	none
O=C(Nc1cccnc1)c1cc2c(s1)-c1ccccc1OC2	aSyn UTR act -126.4
O=C(NC(=S)Nc1cccc([N+](=O)[O-])c1)c1ccco1	aSyn UTR act -113
O=C(COc1ccc2c(c1)OCO2)Nc1ccccc1F	aSyn UTR act -97.9
O=c1c(-c2ccc(Cl)cc2)c[nH]n1-c1ccccc1	aSyn UTR act -145
Cc1cc(C(=O)OC(C(=O)Nc2ccc(C)c(Cl)c2)c2ccccc2)c(C)o1 (configuration not stated)	aSyn UTR act -68
Nc1ccc(-c2nnn(Cc3ccccc3F)n2)cc1	aSyn UTR act -70.7
Fc1ccc(COc2ccc(C(=S)N3CCCC3)cc2)cc1	aSyn UTR act -77.4
COc1ccc(C(=O)Nc2ccc(C(F)(F)F)n(C)c2=O)cc1	aSyn UTR act -151.3
CC(=O)Nc1nc(COc2ccccc2)cs1	aSyn UTR act -137
O=C(Nc1nc(-c2ccccc2)cs1)C1CCCO1 (configuration not stated)	aSyn UTR act -66
CC(C)c1ccc(NC(=O)COc2ccccn2)cc1	aSyn UTR act -130
Cc1ccnc(Nc2nc(-c3ccc(O)cc3O)cs2)c1	aSyn UTR act -136
COc1cccc2sc(Nc3nnc(-c4ccccc4Cl)o3)nc12	none
Cc1c(C(=O)NC(=S)NCC(C)C)oc2ccccc12	aSyn UTR act -191
CC(C)CCNC(=O)c1ccccc1NC(=O)C1=CSCCO1	aSyn UTR act -119.0
CCCCCCOc1ccc(/C(N)=N/O)cc1	aSyn UTR act -173
Cc1ccc(CSc2nnc(-c3ccco3)o2)cc1	aSyn UTR act -154
CCOC(=O)c1c(N/N=C/c2cccnc2)n[nH]c1C	aSyn UTR act -157
COc1ccc(-c2nnc(SCC(=O)Nc3cc(F)ccc3C)o2)cc1	aSyn UTR act -161
CCOC(=O)/C=C(\C)N1N=C(c2ccccc2)CC1c1ccccc1 (configuration not stated)	aSyn UTR act -187.5
